Inhibition data for 60 molecules are collected here from PubChem BioAssay AID2013 (Sanford-Burnham Center for Chemical Genomics, 2009).

Usually inhibition stands for the drop in the measured response relative to a control, in per cent.

Among all 290,000 compounds or so, about 370 (0.13%) were called active.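 How the source made its calls: active means spots per cell inhibited over 60%, with over 100 cells counted and total cytoplasm intensity under 500,000; inconclusive means wells with under 100 cells, flagged as likely toxic; inactive means the rest.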 For the sample, actives were picked, then their nearest neighbours and some compounds at random. Entries with a potency or affinity are not part of this list.

The target in this test is G-protein coupled receptor 55 (Homo sapiens) (UniProt Q9Y2T6). The test is described as follows: inhibition of LPI-stimulated GPR55 beta-arrestin translocation – imaging, U2OS, beta-arrestin-GFP, LPI agonist, primary screen (AID 2013).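 Further: U2OS cells stably carrying GPR55 and arrestin-GFP stimulated by 5 µM LPI near EC80; imaged beta-arrestin-GFP aggregate spots per cell after agonist stimulation; plate controls were LPI-stimulated DMSO wells for no effect and DMSO wells without LPI for full effect.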 As to conditions: LPI antagonism, at 10 µM, stronger effect = higher value.
Chain of G-protein coupled receptor 55 (Homo sapiens) (Q9Y2T6 whole entry, looked up): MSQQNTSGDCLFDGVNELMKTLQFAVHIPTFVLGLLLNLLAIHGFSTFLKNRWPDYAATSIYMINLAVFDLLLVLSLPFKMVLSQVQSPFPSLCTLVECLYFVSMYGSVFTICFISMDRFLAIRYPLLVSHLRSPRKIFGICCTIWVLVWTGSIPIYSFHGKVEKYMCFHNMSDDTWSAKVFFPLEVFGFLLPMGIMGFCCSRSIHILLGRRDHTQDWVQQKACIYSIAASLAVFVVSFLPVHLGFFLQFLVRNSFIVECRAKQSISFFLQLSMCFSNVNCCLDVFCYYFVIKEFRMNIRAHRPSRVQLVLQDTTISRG
Take `CCCNc1nc(=S)n(-c2ccccc2)c(C)c1C(C)=O`: the inhibition was 4.7% (inactive). Turning to `CCCN1C(=O)/C(=C/c2c(N3CCNC(=O)C3CC(=O)OCC)nc3c(C)cccn3c2=O)SC1=S` (stereo not given), the inhibition was 88.9% (active). For the molecule `COc1ccc2c(c1)NC(c1ccc(N(C)C)cc1)c1cccn1-2` (stereo not given), the inhibition was 67% (active). As for `O=C(N1CCCCC1)C1(c2ccccc2)CCCCC1`, the inhibition was 4.3% (inactive). As to `COc1cccc(NC(=O)C(=O)N/N=C/c2ccc3c(c2)OCO3)c1`, the inhibition is 14.8% (inactive).

In the case of `O=C(CCC(=O)n1ncc2ccccc21)NCc1ccc(F)cc1`, the inhibition was -2.2% (inactive). As to `ONC(=Nc1ccccc1)c1ccc(Cl)cc1`, the inhibition was 19.2% (inactive). As for `COc1ccc(S(=O)(=O)N(CC(=O)NCc2ccncc2)c2cc(C)cc(C)c2)cc1OC`, the inhibition was 14.3% (inactive). As for `COC(=O)c1cccc(S(=O)(=O)N2CCC(c3nc4ccccc4o3)CC2)c1`, the inhibition was 4.8% (inactive).

In the case of `Cn1cc([C@@H]2C[C@H]3CN(C4CCCC4)C(=O)[C@]34CCCN24)c(-c2ccccc2)n1`, the inhibition is -0.1% (inactive).

Take `N#Cc1c(N)nc2c(c1-c1ccccc1)CCCC2`: the inhibition was 14.6% (inactive). As to `O=[N+]([O-])CC(=Nc1ccc(F)cc1)N/N=C\c1oc(O)c2ccccc12`, the inhibition was 15.6% (inactive).

In the case of `CCCOC(=O)c1ccc(Oc2c(-c3ccc(O)cc3O)n[nH]c2C)cc1`, the inhibition was 36.9% (inactive).

In the case of `CCn1cnc2c1c(=O)n(Cc1ccc(C(=O)OC)cc1)c(=O)n2Cc1ccccc1`, the inhibition was 6% (inactive). `C[N+]1=C(/C=C/Nc2ccccc2Cl)C(C)(C)c2ccccc21`: the inhibition was 0.9% (inactive). For `CC(=O)O[C@@H]1[C@H]2[C@@H](C[C@@H](C)[C@@H]3CCC(=O)[C@@]13C)OC(=O)[C@@H]2C`, the inhibition was 6.6% (inactive).

Turning to `Cc1sc2nc(CSc3nc4ccccc4c(=O)n3CCCN3CCOCC3)[nH]c(=O)c2c1C`, the inhibition is 89.7% (active). `CCN(Cc1ccccc1)C(=O)CCCOc1ccccc1`: the inhibition is -2% (inactive).

Take `COc1ccc[nH]c1=O`: the inhibition is 0.4% (inactive). As for `N=c1c2c(-c3ccccc3)c(-c3ccccc3)n(Cc3ccco3)c2ncn1Cc1ccccc1`, the inhibition is 70.9% (active). Consider `CC(C)(C)c1ccc(C(=O)Nc2ccc(O)c3c(=O)cc(-c4ccccc4Cl)oc23)cc1`, for which the inhibition was 18.3% (inactive). `CCn1c(SCc2nc3cc(OC)c(OC)cc3c(=O)[nH]2)nnc1-c1ccncc1`: the inhibition is -12.8% (inactive). The same measure for `O=C(O)COc1ccccc1/C=C1\SC(=Nc2ccc(F)cc2)N(c2ccc(F)cc2)C1=O`: 12.7% (inactive); for `O=C(c1ccccc1)N1N=C(c2ccccc2)CC1c1ccccc1[N+](=O)[O-]` (stereo not given): 4% (inactive); for `CN1CCN(CC(O)Cn2c3ccccc3c3ccccc32)CC1` (stereo not given): -3.3% (inactive). As for `COc1cccc(-c2csc(N3CCN(Cc4ccccc4)CC3)n2)c1`, the inhibition was -6.9% (inactive). Take `CCCCC1(CC(=O)OCC)C(=O)N(c2ccccc2)N(c2ccccc2)C1=O`: the inhibition is 17.5% (inactive). `C[C@@H]1C[C@@H]2OC(=O)[C@]3(C)[C@H]2[C@@H](OC3(C)O)[C@]2(C)C(=O)C=C[C@H]12` (stereo not given in full): the inhibition was 6.3% (inactive). With `O=C1CSC(c2ccc(Cl)cc2Cl)N1c1ccccn1` (stereo not given), the inhibition is 22.4% (inactive). For `COc1ccc(-c2csc3ncnc(Oc4cccc5ccc(C)nc45)c23)cc1`, the inhibition is 7.8% (inactive).

As to `Cc1nc2ccccc2c2c1C(=O)N(C(C)C)C2=O`, the inhibition is -5.2% (inactive).

On to `CC(=O)Nc1ccc(NC(=O)CC23CC4CC(CC(C4)C2)C3)cc1`, for which the inhibition was 55.6% (inactive). As for `COc1ccc(C)cc1NC(=O)CCNS(=O)(=O)c1cccc2nonc12`, the inhibition was 6.9% (inactive). For the molecule `CCCN1Cc2cccc(C(=O)N3CCN(c4ccc(F)cc4)CC3)c2C1=O`, the inhibition is 2.2% (inactive). Turning to `COc1cc(C2=NOC(C(=O)Nc3cc(C)on3)C2)cc(OC)c1OC` (stereo not given), the inhibition is 0.6% (inactive). In the case of `COc1ccc(CNc2nc3c(c(C(F)(F)F)n2)CCCCC3)cc1`, the inhibition was 13.2% (inactive). The value for `Cc1cccc(NC(=S)N2CCC(NC(=O)c3ccco3)CC2)c1` was 7.3% (inactive); that for `O=C(CSc1ncccn1)N1CCN(S(=O)(=O)c2ccccc2)CC1` was 9.7% (inactive); that for `CC1=NN(c2cccc(C(=O)O)c2)C(=O)/C1=C\C=C\c1ccco1` was 10.3% (inactive).

In the case of `COc1ccc(C2c3c(-c4ccccc4O)n[nH]c3C(=O)N2CCc2ccc(OC)c(OC)c2)cc1` (stereo not given), the inhibition is 9.9% (inactive). On to `NC(=O)[C@@H]1CCOc2c(F)cc([N+](=O)[O-])cc2C(=O)N[C@@H](CO)C(=O)NCC(=O)N1`, for which the inhibition was 1.8% (inactive). For the molecule `CCCNC(=O)c1nnsc1S(=O)(=O)c1ccc(Cl)cc1`, the inhibition was 31.8% (inactive). With `COc1ccc(OC)c(-n2c(C)cc(/C=C3\C(=N)N4N=C(CC(=O)N5CCOCC5)SC4=NC3=O)c2C)c1`, the inhibition was 21.8% (inactive). The value for `COc1ccc2[nH]cc(C=O)c2c1` was -7.9% (inactive); that for `COc1ccccc1NC(=O)CN1CCN(C2c3ccccc3-c3ccccc32)CC1` was 59.8% (inactive).

In the case of `CC(Sc1nnc(-c2ccc(OC(F)F)cc2)o1)C(=O)NCC1CCCO1` (stereo not given), the inhibition is 17.5% (inactive). On to `Nn1c(SCC(=O)Nc2ccc(F)cc2)nnc1-c1cccnc1`, for which the inhibition is 16.8% (inactive). In the case of `CC(=O)C(Cl)C(=O)Nc1ccccc1` (stereo not given), the inhibition is -8.1% (inactive).

`O=C(O)c1ccc(Nc2cc(Cl)c3nonc3c2[N+](=O)[O-])cc1`: the inhibition is 15.1% (inactive). In the case of `C#CCOCCOCCOCCNc1nc(N2CCN(C(=O)[C@H](Cc3cc4ccccc4[nH]3)n3cc([C@@H](N)C(C)CC)nn3)CC2)nc(N2CCN(C(=O)[C@H](CCCCN)n3cc([C@@H](N)CC(C)C)nn3)CC2)n1` (stereo not given in full), the inhibition was 22.1% (inactive).

In the case of `CCCC(=O)N(C1CC(C)C(C#N)(C#N)C1(C#N)C#N)N(C)C` (stereo not given), the inhibition is 98.9% (active). Take `[N-]=[N+]=NC[C@H](c1ccccc1)N1CCN(Cc2ccccc2)CCC1=O`: the inhibition is 9.8% (inactive). With `COc1ccc(N2CCN(C(=O)Cn3ncc4c([nH]c5ccccc54)c3=O)CC2)cc1`, the inhibition was -7% (inactive).

On to `CCN1CC2=C(OC(N)=C(C#N)C2c2ccccc2)/C(=C\c2ccccc2)C1` (stereo not given), for which the inhibition was 3.6% (inactive). In the case of `O=C(COC(=O)c1cc(=O)[nH]c(=O)[nH]1)Nc1cccc(S(=O)(=O)N2CCCCC2)c1`, the inhibition was -7.4% (inactive). With `C1CN(c2nc(N3CCOCC3)nc(N3CCOCC3)n2)CCO1`, the inhibition was 8.7% (inactive).

For the molecule `CNC(=S)NC1(C)CCS(=O)(=O)C1` (stereo not given), the inhibition is -1.4% (inactive). `O=C1NC(c2ccccc2)=NC1(Nc1ccccn1)C(F)(F)F` (stereo not given): the inhibition is 13.1% (inactive). The value for `O=C(CO/N=C1\CCCc2nonc21)Nc1ccccc1Cl` was 0.5% (inactive); that for `COc1ccccc1NC(=O)CCN1CC(C)OC(C)C1` (stereo not given) was 3.2% (inactive).
